Results reported in PubChem BioAssay AID434961 (Broad Institute, 2010).
Out of some 7,700 compounds screened, about 15 (0.2%) were called active. Inconclusive results (about 6%) are left out.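 Rule for the calls: active = more than half of replicate wells with inhibition above about 18% (limit read from the data, passing the limit was not always enough); inconclusive = exactly half of replicate wells above that limit; inactive = fewer than half of replicates above it.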 Shown is part of a subset that was picked to be rich in actives.

molecular target: Regulator of chromosome condensation (Homo sapiens) + GTP-binding nuclear protein Ran (Homo sapiens) + Importin subunit beta-1 (Homo sapiens) (UniProt P18754+P62826+Q14974); assay: RanGTP/importin-beta interaction disruptors – biochemical, CFP-Ran/YFP-importin-beta FRET, RCC1, cell-free, primary screen (AID 434961); details: hits give high values, concentration not given here;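 note: 0% = DMSO wells and 100% inhibition = RanGDP control wells on each plate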

inhibition, inactive:
Cc1ccc(S(=O)(=O)Nc2ccc3c(c2)CC(=O)N([C@H](C)CO)C[C@@H](C)[C@@H](CN(C)C(=O)Nc2c(C)noc2C)O3)cc1 1.18%
C[C@H]1CN([C@@H](C)CO)C(=O)c2cccc(NC(=O)c3cnccn3)c2O[C@@H]1CN(C)C(=O)Nc1ccccc1 -1.79%
C[C@H]1CCCCO[C@H](CN(C)C(=O)C2CCCCC2)[C@@H](C)CN([C@@H](C)CO)C(=O)c2cc(NS(=O)(=O)c3cccs3)ccc2O1 2.26%
C[C@@H]1CN([C@H](C)CO)C(=O)c2cc(NC(=O)c3ccncc3)ccc2O[C@@H](C)CCCCO[C@H]1CN(C)Cc1ccc(C(=O)O)cc1 -0.563%
COc1ccc(NC(=O)Nc2ccc3c(c2)C(=O)N([C@H](C)CO)C[C@H](C)[C@@H](CN(C)C)O3)cc1 -2.6%
COc1ccc(CN(C)C[C@@H]2Oc3c(NS(=O)(=O)c4ccc(OC)cc4)cccc3C(=O)N([C@@H](C)CO)C[C@H]2C)cc1 0.462%
C[C@@H]1CCCCO[C@@H](CN(C)C(=O)Nc2cccc3ccccc23)[C@@H](C)CN([C@@H](C)CO)C(=O)c2cc(N(C)C)ccc2O1 2.86%
Cc1noc(C)c1NC(=O)N(C)C[C@H]1Oc2c(NS(=O)(=O)c3ccccc3)cccc2C(=O)N([C@H](C)CO)C[C@@H]1C 4.19%
C[C@H]1CN([C@@H](C)CO)C(=O)CCCn2cc(nn2)CO[C@H]1CN(C)S(=O)(=O)c1ccc(Oc2ccccc2)nc1 0.77%
C[C@@H]1CCCCO[C@@H](CN(C)Cc2ccccc2)[C@H](C)CN([C@@H](C)CO)C(=O)c2cc(NS(=O)(=O)c3ccccc3)ccc2O1 1.85%
C[C@@H]1CN([C@@H](C)CO)C(=O)c2cc(NS(=O)(=O)c3cccs3)ccc2O[C@@H]1CN(C)C(=O)Nc1ccc(F)cc1 -0.701%
C[C@@H]1CN([C@H](C)CO)C(=O)c2cc(NC(=O)c3ccncc3)ccc2O[C@@H](C)CCCCO[C@H]1CN(C)S(=O)(=O)c1ccc(F)cc1 0.556%
COc1ccc(NC(=O)Nc2ccc3c(c2)C(=O)N([C@@H](C)CO)C[C@H](C)[C@H](CN(C)C)O3)cc1 4.32%
C[C@@H]1CCCCO[C@@H](CN(C)C(=O)C2CCCCC2)[C@@H](C)CN([C@@H](C)CO)C(=O)c2cc(NC(=O)Nc3ccccc3)ccc2O1 -1.24%
COc1ccc(NC(=O)Nc2ccc3c(c2)C(=O)N([C@H](C)CO)C[C@@H](C)[C@@H](CN(C)S(=O)(=O)c2cn(C)cn2)O3)cc1 0.222%
C[C@H]1CN([C@@H](C)CO)C(=O)c2cccc(NC(=O)C3CCOCC3)c2O[C@H]1CN(C)Cc1ccc(Oc2ccccc2)cc1 5.74%
C[C@@H]1CN([C@@H](C)CO)C(=O)c2cc(NC(=O)Nc3ccc4c(c3)OCO4)ccc2O[C@@H]1CN(C)C -2.36%
C[C@H]1CCCCO[C@@H](CN(C)S(=O)(=O)c2ccccc2)[C@@H](C)CN([C@@H](C)CO)C(=O)c2cc(N(C)C)ccc2O1 1.05%
C[C@@H]1CN([C@@H](C)CO)C(=O)c2cccc(NS(C)(=O)=O)c2O[C@H]1CN(C)S(=O)(=O)c1cn(C)cn1 0.88%
C[C@H](CO)N1C[C@H](C)[C@@H](CN(C)Cc2ccc(C(=O)O)cc2)Oc2ccc(NC(=O)NC3CCCCC3)cc2C1=O -0.0517%
C[C@@H]1CCCCO[C@@H](CN(C)C(=O)CCC(F)(F)F)[C@H](C)CN([C@@H](C)CO)C(=O)c2cc(NS(=O)(=O)c3ccccc3)ccc2O1 -3.22%
C[C@@H]1CCCCO[C@H](CN(C)C(=O)CCCN(C)C)[C@@H](C)CN([C@H](C)CO)C(=O)c2cc(NS(=O)(=O)c3cccs3)ccc2O1 -2.86%
Cc1noc(C)c1NC(=O)Nc1ccc2c(c1)C(=O)N([C@@H](C)CO)C[C@@H](C)[C@@H](CN(C)C(=O)CCCN(C)C)OCCCC[C@@H](C)O2 -4.32%
CNC[C@H]1Oc2ccc(NC(=O)Cc3ccccc3)cc2C(=O)N([C@H](C)CO)C[C@@H]1C -10.8%
C[C@H]1CN([C@@H](C)CO)C(=O)c2cccc(NS(=O)(=O)c3cccs3)c2O[C@H]1CN(C)Cc1ccc(C(=O)O)cc1 -1.12%
C[C@H]1CN([C@@H](C)CO)C(=O)c2cc(NC(=O)C3CC3)ccc2O[C@@H]1CN(C)Cc1ccc(Cl)c(Cl)c1 -5.2%
C[C@H](CO)N1C[C@H](C)[C@H](CN(C)C(=O)c2ccccc2)OCc2cnnn2CCCC1=O 3.45%
C[C@@H]1CN([C@H](C)CO)C(=O)c2cc(NS(=O)(=O)c3cn(C)cn3)ccc2O[C@H]1CN(C)C(=O)Nc1ccc2c(c1)OCO2 0.416%
COc1ccc(S(=O)(=O)N(C)C[C@@H]2Oc3c(NC(=O)c4ccncc4)cccc3C(=O)N([C@@H](C)CO)C[C@H]2C)cc1 -7.21%
C[C@H](CO)N1C[C@H](C)[C@H](CN(C)C(=O)c2ccncc2)OCCCC[C@H](C)Oc2ccc(NS(=O)(=O)c3ccccc3)cc2C1=O -1.72%
C[C@H]1CN([C@@H](C)CO)C(=O)Cc2cc(NC(=O)C3CC3)ccc2O[C@H]1CN(C)Cc1ccc(Cl)c(Cl)c1 7.64%
C[C@@H]1CCCCO[C@H](CN(C)C(=O)C2CCCCC2)[C@H](C)CN([C@H](C)CO)C(=O)c2cc(NC(=O)Nc3ccccc3)ccc2O1 1.96%
COC(=O)N(C)C[C@H]1OCc2cn(nn2)CCCC(=O)N([C@H](C)CO)C[C@@H]1C -1.56%
C[C@@H]1CCCCO[C@H](CN(C)C)[C@@H](C)CN([C@H](C)CO)C(=O)c2cc(NC(=O)Nc3ccc(F)cc3)ccc2O1 3.67%
C[C@@H]1CCCCO[C@@H](CN(C)C(=O)CCCN(C)C)[C@H](C)CN([C@@H](C)CO)C(=O)c2cc(N(C)C)ccc2O1 1.1%
Cc1noc(C)c1NC(=O)N(C)C[C@@H]1Oc2c(NS(C)(=O)=O)cccc2C(=O)N([C@H](C)CO)C[C@H]1C -0.0899%
